# Bioassay records as filed in PubChem BioAssay.
# Compounds with a hit are over-represented: about 3.5% of the library has one in this group of screens.
# TEAD-YAP inh: TEAD-YAP interaction inhibition; HEK-TIYL cells, TEAD-Gal4/YAP UAS-luciferase luminescence; inhibition, % at 9.12 µM; hit rate 1.4% among 640,000; AID 1259422; in the data active = inhibition above about 32%;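 also: 0% = median of test compound wells and 100% = reference inhibitor wells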
# MITF primary: human MITF inhibition, primary screen. AlphaScreen MITF homodimerization, bead proximity signal. inhibition, % at 2.6 µM. hit rate 0.91% among 650,000. AID 1259374; in the data active = inhibition above about 50%;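 also: 0% = vehicle wells with protein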
# FBW7 activator: activators of human E3 ligase FBW7. Q969H0. AlphaScreen FBW7–phospho-cyclin E peptide binding, activator screen. normalized activity (activation), % at 26.1 µM. hit rate 0.13% among 650,000; in the data active = normalized activity above about 1.9%;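 also: purified mutant Fbw7 with reduced substrate affinity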
# GPR151 activ: human GPR151 activation; Q8TDV0; PathHunter beta-arrestin GPR151 cells, luminescence; hit rate 1% among 650,000; activation, % at 11.2 µM; in the data active = activation above about 4.9%;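 also: 0% = median of compound wells and 100% = cells with positive control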
# Target sequence (Q8TDV0 whole entry, looked up): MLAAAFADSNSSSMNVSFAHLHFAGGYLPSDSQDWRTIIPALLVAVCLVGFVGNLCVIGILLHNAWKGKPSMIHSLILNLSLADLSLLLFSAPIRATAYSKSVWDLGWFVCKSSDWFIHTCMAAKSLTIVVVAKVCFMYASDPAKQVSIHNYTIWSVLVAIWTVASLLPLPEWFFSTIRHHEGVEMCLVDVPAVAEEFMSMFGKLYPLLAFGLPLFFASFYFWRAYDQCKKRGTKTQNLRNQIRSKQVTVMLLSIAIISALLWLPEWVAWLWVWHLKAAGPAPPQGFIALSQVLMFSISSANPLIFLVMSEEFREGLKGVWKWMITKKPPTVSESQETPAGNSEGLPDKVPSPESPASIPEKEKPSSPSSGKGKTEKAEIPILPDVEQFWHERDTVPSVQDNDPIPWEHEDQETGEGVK
# * marks the source's active call; other numbers are inactive results.
SMILES,TEAD-YAP inh,MITF primary,FBW7 activator,GPR151 activ
COc1ccc2c(c1)CC(c1nc3ccc(-c4ccncc4)cc3c(=O)[nH]1)CO2 (configuration not stated),2,21,1,0
O=C(CSc1nc2ccccc2[nH]1)Nc1ccc(Br)cn1,76*,-13,0,2
O=C(NCCN1CCN(c2cccc(Cl)c2)CC1)Nc1ccccc1,2,-11,0,0
COc1cc(-c2cnn3ccc(Nc4ccccc4)nc23)cc(OC)c1OC,47*,18,0,1
O=C(Nc1ccc(OC(F)(F)F)cc1)c1ccc(=O)[nH]c1,33*,-4,0,0
CC[n+]1ccc(/C=C/c2ccc(OC)cc2OC)cc1,42*,2,0,-1
COc1ccc(C(=O)N(Cc2cc3cc(C)ccc3n3nnnc23)C2CCCC2)cc1OC,8,3,0,2
CCCc1cc(C(=O)OC)c(NC(=O)/C=C/C(=O)O)s1,37*,-1,0,0
COc1cccc(C(=O)N2CCN(Cc3ccccc3Cl)CC2)c1,-14,40,0,-1
COc1cc(C(=O)Oc2ccc([N+](=O)[O-])c3cccnc23)cc(OC)c1OC,6,15,0,1
FC(F)(F)c1ccc(Cn2cnc3c(NC4CC4)nc(Nc4ccccc4)nc32)cc1,35*,16,0,-1
O=C1N=C(N2CCOCC2)S/C1=C\c1c2ccccc2cc2ccccc12,5,15,0,1
Nc1ccc(F)c(S(=O)(=O)Nc2cccc(C(F)(F)F)c2)c1,7,-2,0,0
N#CCCN(CCC#N)S(=O)(=O)c1ccc(F)cc1,-7,11,0,0
CN1CCN(c2ccc(-c3cccc(Cl)c3)cn2)CC1,54*,8,0,-5
Cc1ccccc1CC(=O)N1CCC2(CC1)CC2C(=O)NCCCc1ccncc1 (configuration not stated),13,-21,0,-1
OCC1CCCN1c1nc(NCc2cccnc2)c2ncn(-c3ccccc3)c2n1 (configuration not stated),44*,-2,0,2
Cc1ccc(NC(=O)Cn2ncc3c2-c2cc(C)ccc2OC3)nc1,35*,11,0,-2
Cc1ccc(C2=N/C(=C\c3ccccc3OC(=O)c3ccc(Br)cc3)C(=O)O2)cc1,37*,-7,0,0
O=C(CN(Cc1ccco1)C(=O)c1ccc([N+](=O)[O-])o1)Nc1ccccc1C(F)(F)F,2,-15,0,1
N#Cc1ccc(-c2ccc(OC3CCNCC3)cc2)cc1,-42,18,0,0
COc1ccc(Cl)cc1C(=O)Nc1ccc(Nc2cc(-n3cccn3)ncn2)cc1,0,-5,0,1
COC(=O)CSC1=C(C#N)C(c2cccc(F)c2)CC(=O)N1 (configuration not stated),46*,20,0,1
CCSC1=NSC2=NC(=O)/C(=C\c3ccc([N+](=O)[O-])cc3)C(=N)N12,-8,-4,0,0
CC(=O)c1c(C)[nH]c(C(=O)CN2C(=O)c3ccccc3S2(=O)=O)c1C,41*,16,0,-1
SMILES,TEAD-YAP inh,MITF primary,FBW7 activator,GPR151 activ
CCOC(=O)C1=C(C)NC(=S)NC1c1cn(-c2ccccc2)nc1-c1ccc(OC)cc1 (configuration not stated),-17,-23,0,2
COc1cc(/C=C2\SC(N3CCOCC3)=NC2=O)cc(OC)c1OC,0,18,0,0
O=C(NCC1(c2ccccc2)CCOCC1)C1CC12CCN(C(=O)c1cccs1)CC2 (configuration not stated),1,5,0,1
CCOC(=O)c1[nH]c2c(c1C)C(=O)CC(c1ccco1)C2 (configuration not stated),58*,21,0,2
Cc1ccc(C)c(S(=O)(=O)C(F)F)c1,-4,-14,0,-1
CC1(C)CC(=O)C2=C(C1)OC1=C(C(=O)CC(C)(C)C1)C2c1cccc(OCC(=O)N2CCCCC2)c1,6,8,0,-1
Cc1cc(C(=O)CN2CC(C)OC(C)C2)c(C)n1-c1ccc(Cl)c(Cl)c1 (configuration not stated),1,12,0,-1
CC[C@H](C)[C@H]1C(=O)Nc2cc(S(C)(=O)=O)ccc2N1C(C)=O,9,-7,0,1
O=C(NCCOc1ccccc1)c1csc(Nc2ccc(-n3ccnc3)cc2)n1,45*,15,0,2
COc1ccc(NC(=O)C/C(C)=N/NC(=O)c2cc3ccccc3cc2O)c(OC)c1,13,4,0,0
COc1ccc(C)cc1S(=O)(=O)N(C)CC(=O)Nc1ccccc1F,-1,-2,0,3
CCOC(=O)c1c(C)oc2ccc(N(C(=O)c3ccncc3)S(=O)(=O)c3ccc(C)cc3)cc12,48*,-2,0,1
O=C(N/N=C/c1cc([N+](=O)[O-])ccc1O)c1cccnc1,16,99*,-2,-3
COc1ccc(NC(=O)/C(C#N)=C/c2ccccc2OC(C)C)cc1,51*,2,0,3
Cc1c(C(=O)N2CCCC(C)C2)sc2ncn(Cc3ccccc3F)c(=O)c12 (configuration not stated),-1,-3,0,-1
CC(=O)Nc1ccc(Nc2nc(Nc3cnccn3)nc3c2ncn3-c2ccsc2)cc1,29,7,3.7*,4
CCc1ncc(CN2CCCC(C(=O)Nc3ccc(-c4ccn[nH]4)cc3)C2)cn1 (configuration not stated),8,-4,0,-1
O=C(Nc1ccc(F)cc1)c1ccc(Cl)c([N+](=O)[O-])c1,48*,19,0,1
Cc1c2cnc3nn(-c4ccccc4)c(=O)c-3cc2c(C)n1-c1ccccc1,85*,-5,0,1
Cc1ccc(-c2csc(NC(=O)c3ccccc3NS(=O)(=O)c3ccc(C)cc3)n2)cc1,23,8,0,1
CC(C(=O)Nc1ccncc1)c1ccc([N+](=O)[O-])cc1 (configuration not stated),33*,0,1,4
Cc1ccn2c(C(=O)C(F)(F)F)cnc2c1,6,-2,0,1
O=C(Nc1ccc2c(c1)OC1(CCCCC1)O2)c1ccc(F)cc1,-47,-3,0,1
CCN(CC)c1ccc2cc(N3C(=O)CCC3=O)c(=O)oc2c1,62*,8,0,1
Nc1nnc(SCC(=O)NCCc2ccccc2)s1,3,6,0,1
SMILES,TEAD-YAP inh,MITF primary,FBW7 activator,GPR151 activ
O=C(CSc1nnc2sc3ccccc3n12)c1ccc(F)cc1,-38,-4,2.1*,-1
O=C(Oc1c(Br)cc(Cl)c2cccnc12)N1CCCCC1,-11,-12,0,0
CC(C)C(=O)NC(c1ccccc1Cl)c1ccc2cccnc2c1O (configuration not stated),84*,19,-2,1
CCOP(=O)(OCC)c1nc(-c2ccc(OC)cc2)oc1NCc1ccco1,-13,-2,0,1
Cc1cccc2c(C(=O)N3CCCCC3)cc(-c3ccc(Br)cc3)nc12,-10,-4,0,-1
O=[N+]([O-])c1ccc(OS(=O)(=O)c2ccc3ccccc3c2)c2ncccc12,48*,2,-2,1
Cc1cc(N2CCCCC2)nc(NCCNC(=O)/C=C/c2ccccc2)n1,38*,-1,0,-2
CCOC(=O)c1ccc(Oc2nc(NC)nc(OC)n2)cc1,0,14,1.9*,-1
COc1ccc(Cn2nnnc2C(c2ccccc2)N2CCC(C)CC2)cc1 (configuration not stated),0,3,0,0
CCOC(=O)c1sc2nc(C)nc(Nc3cc(Cl)ccc3OC)c2c1C,-8,-5,0,0
